Drawing on PubChem BioAssay AID2524 (Sanford-Burnham Center for Chemical Genomics, 2010), this text covers activation factor for 60 molecules.

Structures are written as SMILES. In all, about 330,000 compounds went through this assay and about 540 (0.16%) were called active. For the sample, actives were picked, then their nearest neighbours and some compounds at random. Unmarked numbers belong to inactive results.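 How the source made its calls: active means activation factor of the enzyme at least 2-fold when tested at 20 µM; inactive means the rest.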

For this assay, the target named is Intestinal-type alkaline phosphatase (Homo sapiens) (UniProt P09923). Put plainly: human IAP activators, primary screen, biochemical, luminescence, uHTS (AID 2524). Conditions: purified human IAP, CDP-Star luminescence, 30 min; at 10 µM; active compounds read high; 1 = vehicle-only enzyme, 0 = enzyme-free background.
Chain of Intestinal-type alkaline phosphatase (Homo sapiens) (P09923 whole entry, looked up): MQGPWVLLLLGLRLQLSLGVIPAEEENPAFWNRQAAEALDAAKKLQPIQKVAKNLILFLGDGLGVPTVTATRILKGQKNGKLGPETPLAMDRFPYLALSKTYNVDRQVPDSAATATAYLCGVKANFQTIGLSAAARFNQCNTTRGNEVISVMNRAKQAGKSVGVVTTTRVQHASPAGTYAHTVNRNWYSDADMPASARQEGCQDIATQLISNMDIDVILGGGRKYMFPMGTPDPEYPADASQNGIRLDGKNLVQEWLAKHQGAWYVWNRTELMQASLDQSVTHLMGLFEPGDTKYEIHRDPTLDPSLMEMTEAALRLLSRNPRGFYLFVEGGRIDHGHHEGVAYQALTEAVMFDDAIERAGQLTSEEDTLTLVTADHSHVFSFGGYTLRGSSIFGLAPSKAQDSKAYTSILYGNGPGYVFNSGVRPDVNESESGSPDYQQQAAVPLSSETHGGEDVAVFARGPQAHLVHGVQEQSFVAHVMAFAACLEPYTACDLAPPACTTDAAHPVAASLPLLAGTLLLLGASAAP
In the case of `Cc1ccc(O)c(-c2cc(C(=O)Nc3c(C)n(C)n(-c4ccccc4)c3=O)[nH]n2)c1`, the activation factor is 1.84.
The same measure for `CCN=c1sc(C(=O)Nc2ccccc2)c(C)n1CC`: 1.04; for `FC(F)(F)c1ccc(-n2cn[nH]c2=S)cc1`: 1.1.
The value for `CCCCCC1CC(COc2ccccc2)OC1=O` (stereo not given) was 0.9; that for `Cc1c(NC(=O)CN(C)CC(=O)Nc2ccc(F)c(F)c2F)c(=O)n(-c2ccccc2)n1C` was 2.09 (active); that for `CC(NC(=O)C(=O)Nc1nccs1)c1ccccc1` (stereo not given) was 1.05.
The value for `Cn1nnnc1SCC(=O)Nc1ccccc1C(=O)NC1CC1` was 0.94; that for `OC1CN=C2Sc3ccccc3N2C1` (stereo not given) was 2.42 (active).
On to `CCOC(=O)C1=NNC2(c3ccc(Cl)cc3)C(=O)N(c3cc(C)cc(C)c3)C(=O)C12` (stereo not given), for which the activation factor was 1.06.
The value for `COC(=O)[C@]1(CC(C)C)N[C@H](c2ccc(SC3CCCCC3)cc2)[C@@H]2C(=O)N(C)C(=O)[C@@H]21` was 0.874; that for `CC(NCC(=O)Nc1cc(Cl)cc(Cl)c1)c1ccccc1` (stereo not given) was 1.03; that for `Cn1c(N)c(C(=O)COC(=O)c2ccccc2NCc2ccco2)c(=O)n(C)c1=O` was 1.07.
The same measure for `COc1ccc(CC(=O)N2N=C(C)CC2(O)C(F)(F)F)cc1` (stereo not given): 1.06; for `O=C1COc2ccc(C(=O)CSc3ccc(Br)cc3)cc2N1`: 1.06; for `COc1ccc(N2C(=O)NC(NS(=O)(=O)c3ccc(Cl)cc3)(C(F)(F)F)C2=O)cc1` (stereo not given): 0.861.
The value for `Cc1cc(C)c2c(-n3cccc3)c(NC(=O)OCc3ccccc3)sc2n1` was 1.11.
`COc1ccc(C2CC(c3ccccc3)=NN2C(=O)CSc2nccc(=O)[nH]2)cc1` (stereo not given): the activation factor is 0.925.
The same measure for `N#Cc1ccccc1CN1C(=O)S/C(=C/c2cccn2-c2cccc(C(=O)O)c2)C1=O`: 1.06; for `Oc1ccc2nc(Cc3ccccc3)[nH]c2c1`: 0.985.
The same measure for `CN(C)C(=O)c1ccc(NC(=O)c2ccccc2-c2ccccc2)cc1`: 1.16; for `CCc1c(C)nc(SCC(=O)NC2CCCC2)[nH]c1=O`: 1.03.
The same measure for `COc1ccc(C(=O)NNc2cc(C)nc(NNC(=O)c3ccc(OC)cc3)n2)cc1`: 2.25 (active); for `COc1cccc2cc(C(C)N(CCCN3CCOCC3)C(=O)Nc3ccc(Cl)cc3)oc12` (stereo not given): 1.05; for `CCCc1cc(=O)[nH]c(SCC(=O)Nc2ccc(C(=O)Nc3ccccc3OC)cc2)n1`: 1.04.
For `CCCCc1c(O)nc2n(c1=O)CCS2`, the activation factor is 0.971.
The same measure for `CC(C)Oc1ccc(CCC(=O)NNC(=S)NCc2ccccc2)cc1`: 2.01 (active); for `COc1cccc(NC(=O)CN2CCN(CC(=O)Nc3ccccc3Cl)CC2)c1`: 0.935; for `CC(C)=CCN1CCN(Cc2cc3ccccc3[nH]2)CC1CCO` (stereo not given): 1.13.
As to `COc1cccc(/C=N\NC(=O)C2=NNC(=O)C2C)c1O` (stereo not given), the activation factor is 2.88 (active).
On to `CC(C)(C)OC(=O)NCCCCCNC(=O)c1[nH]cnc1C(=O)Nc1nccs1`, for which the activation factor is 2.41 (active).
The same measure for `O=C(CSCc1ccccc1Cl)NNC(=O)c1ccccc1`: 1.25; for `CC(C)CN(CC(C)C)CC(O)CN(c1ccccc1)S(=O)(=O)c1ccccc1[N+](=O)[O-]` (stereo not given): 0.882.
The value for `O=C(CNCCC1=CCCCC1)Nc1ccccc1N1CCCCCC1` was 1.04.
With `Cc1cnc(NC(=O)Cn2cnc3c2c(=O)n(C)c(=O)n3C)s1`, the activation factor is 1.
In the case of `COc1ccccc1C(=O)NCC(=O)NCCSc1ccc(Br)cc1`, the activation factor was 1.02.
The same measure for `CN(C)NC(=O)c1csnc1-c1c(Cl)cccc1Cl`: 1.14.
The same measure for `Cc1cc(C)cc(N(CC(=O)Nc2c(C)n(C)n(-c3ccccc3)c2=O)S(C)(=O)=O)c1`: 0.988.
The same measure for `CN1CCc2c(sc3c2c(NCc2ccco2)nc2nnnn23)C1`: 1.04; for `COc1cccc(/C=N/NC(=O)c2[nH]nc3c2CCc2ccccc2-3)c1O`: 2.64 (active).
On to `CCCCN(CC(=O)NC(C)(C)C)C(=O)C(=O)Nc1ccc2c(c1)OCCO2`, for which the activation factor is 1.04.
The same measure for `COc1cc(NC(=O)COC(=O)CSc2ccc3ccccc3c2)c(C)cc1[N+](=O)[O-]`: 1.12; for `O=C(COC(=O)c1ccccc1F)Nc1cc(S(=O)(=O)N2CCOCC2)ccc1N1CCCC1`: 1.03; for `COc1ccc(C(=O)N(Cc2ccccc2)c2ccc(C)cc2)cc1S(=O)(=O)N1CCOCC1`: 0.94.
The same measure for `COc1ccc(-n2nnc3c(=O)n(CC(=O)N4CCC(Cc5ccccc5)CC4)cnc32)cc1`: 1.02; for `OCCCN1c2ccccc2Nc2nnc(-c3ccccc3)cc21`: 2.48 (active); for `CSCCNC(=O)c1ccc2nc(Cc3ccccc3F)oc2c1`: 1.11.
The same measure for `Cn1c(=O)c2sccc2n(Cc2ccc(Br)cc2)c1=O`: 0.619; for `Cc1cc(C)c(C#N)c(SCC(=O)N(CC(C)C)C2CCS(=O)(=O)C2)n1` (stereo not given): 0.97; for `CCC(C(=O)Nc1ccc(C(C)C)cc1)c1ccccc1` (stereo not given): 2.92 (active).
As for `CCC(=O)Nc1ccc(C(=O)NNC(=O)c2ccc(Cl)cc2)cc1`, the activation factor is 1.31.
Turning to `COc1cc(NC(=O)COC(=O)c2cnc(C)cn2)c(C)cc1[N+](=O)[O-]`, the activation factor was 2.53 (active).
The same measure for `COc1cc(CN2CCC(n3nccc3NC(=O)CCCc3ccccc3)CC2)ccc1O`: 1.47; for `Cc1ccc2cc(CCNC(=O)c3c(-c4ccccc4Cl)noc3C)c(=O)[nH]c2c1`: 0.983.
The same measure for `CN1CCC(N(C)S(=O)(=O)c2ccc(NC(=O)c3cccc(C#N)c3)cc2)CC1`: 0.888; for `CN(Cc1nc2ccc(F)cc2[nH]1)Cc1nc(CC2CC2)no1`: 0.896.
The value for `Cc1cc(=O)n2nc(N3CCCC(C(=O)NCc4cccc(Cl)c4)C3)sc2n1` (stereo not given) was 1.28.
As for `O=S(=O)(CCc1nc2ccccc2o1)c1ccc(Cl)cc1`, the activation factor was 0.959.
The value for `CC(C)(C)NC(=O)C(=O)NCc1ccncc1` was 1.09.
The same measure for `COc1ccc(NC(=O)CC2C(=O)OCC3CCCCN32)cc1Cl` (stereo not given): 1.01.
The same measure for `C[C@H](NC(=O)c1nc[nH]c1C(=O)NCC(=O)OC(C)(C)C)c1ccccc1`: 1.32.
